Assay results reported in PubChem BioAssay AID1159580 (chemical genetic matrix, 2015).
Out of some 5,500 compounds screened, about 2,000 (36%) were called active. About 18% were inconclusive and are not listed. Rule as the data show it: active = normalized growth mostly below about 0.91 (no sharp cut-off); inconclusive = no clear call, values can overlap the other calls; inactive = mostly above about 0.92. The list shows a part of the results.

Experiment: chemical genetic growth profiling, strain panel (AID 1159580);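 also: tested at 20 µM; growth read once vehicle control cultures reached saturation at 30 °C; 1 = growth at the plate median or of vehicle wells; lower values mean less growth of the strain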
Details: S. cerevisiae deletion strains, growth OD

Measured: normalized growth

CC(C)NC[C@H](O)COc1cccc2[nH]ccc12
inactive: locus YAL013W, strain DEP1, stronger effect = lower value 0.999 | locus YAL040C, strain CLN3, stronger effect = lower value 0.984 | locus YCL061C, strain MRC1 (second series), stronger effect = lower value 1.01 | locus YDR363W, strain ESC2, stronger effect = lower value 0.994 | locus YER002W, strain NOP16, stronger effect = lower value 0.969 | locus YNL153C, strain GIM3, stronger effect = lower value 1.01 | locus YNL175C, strain NOP13, stronger effect = lower value 1.01 | locus YNL197C, strain WHI3, stronger effect = lower value 1.01 | locus YNL224C, strain SQS1, stronger effect = lower value 1.01 | locus YNL322C, strain KRE1, stronger effect = lower value 0.999 | locus YOR083W, strain WHI5 (second series), stronger effect = lower value 1.05 | locus YPL241C, strain CIN2, stronger effect = lower value 1

O=C(Oc1cccc2[nH]ccc12)c1ccc(C(F)(F)F)cc1
active: locus YHR030C, strain SLT2, stronger effect = lower value 0.454 | locus YKL048C, strain ELM1, stronger effect = lower value 0.786 | locus YLR113W, strain HOG1, stronger effect = lower value 0.754 | locus YOR061W, strain CKA2, stronger effect = lower value 0.603 | locus YPL256C, strain CLN2, stronger effect = lower value 0.75
inactive: locus YAR019C, strain CDC15, stronger effect = lower value 0.968 | locus YBL105C, strain PKC1, stronger effect = lower value 0.97 | locus YBR135W, strain CKS1, stronger effect = lower value 0.974 | locus YBR136W, strain MEC1, stronger effect = lower value 0.968 | locus YBR160W, strain CDC28, stronger effect = lower value 0.974 | locus YDL017W, strain CDC7, stronger effect = lower value 0.965 | locus YDL028C, strain MPS1, stronger effect = lower value 0.974 | locus YDL101C, strain DUN1, stronger effect = lower value 0.984 | locus YDL108W, strain KIN28, stronger effect = lower value 0.971 | locus YDL132W, strain cdc53, stronger effect = lower value 0.973 | locus YDL214C, strain PRR2, stronger effect = lower value 0.82 | locus YDR052C, strain DBF4, stronger effect = lower value 0.972 | locus YDR054C, strain cdc34, stronger effect = lower value 0.961 | locus YDR226W, strain ADK1, stronger effect = lower value 0.956 | locus YDR477W, strain SNF1, stronger effect = lower value 0.814 | locus YER123W, strain YCK3, stronger effect = lower value 0.702 | locus YER133W, strain GLC7, stronger effect = lower value 0.775 | locus YFL009W, strain cdc4, stronger effect = lower value 0.966 | locus YFL029C, strain CAK1, stronger effect = lower value 0.968 | locus YFR003C, strain YPI1, stronger effect = lower value 0.966 | locus YFR019W, strain FAB1, stronger effect = lower value 0.855 | locus YFR028C, strain CDC14, stronger effect = lower value 0.955 | locus YGR040W, strain KSS1, stronger effect = lower value 0.805 | locus YGR052W, strain FMP48, stronger effect = lower value 0.763 | locus YGR092W, strain DBF2, stronger effect = lower value 0.634 | locus YHR079C, strain IRE1, stronger effect = lower value 0.607 | locus YHR082C, strain KSP1, stronger effect = lower value 0.857 | locus YHR205W, strain SCH9, stronger effect = lower value 0.862 | locus YIL147C, strain SLN1, stronger effect = lower value 0.962 | locus YJL095W, strain BCK1, stronger effect = lower value 0.645 | locus YJL128C, strain PBS2, stronger effect = lower value 0.933 | locus YJL157C, strain FAR1, stronger effect = lower value 0.807 | locus YJR016C, strain ILV3, stronger effect = lower value 0.966 | locus YJR066W, strain TOR1 (second series), stronger effect = lower value 0.699 | locus YJR066W, strain TOR1, stronger effect = lower value 0.679 | locus YKL067W, strain YNK1, stronger effect = lower value 0.827 | locus YKL101W, strain HSL1, stronger effect = lower value 0.788 | locus YKL193C, strain SDS22, stronger effect = lower value 0.964 | locus YKL203C, strain TOR2, stronger effect = lower value 0.831 | locus YLR133W, strain CKI1, stronger effect = lower value 0.822 | locus YLR403W, strain SFP1, stronger effect = lower value 0.831 | locus YML070W, strain DAK1, stronger effect = lower value 0.791 | locus YMR001C, strain CDC5, stronger effect = lower value 0.964 | locus YMR205C, strain PFK2 (second series), stronger effect = lower value 0.862 | locus YMR277W, strain FCP1, stronger effect = lower value 0.96 | locus YNL006W, strain LST8, stronger effect = lower value 0.969 | locus YNL020C, strain ARK1, stronger effect = lower value 0.763 | locus YNL161W, strain CBK1, stronger effect = lower value 0.987 | locus YNL183C, strain NPR1, stronger effect = lower value 0.769 | locus YNL207W, strain RIO2, stronger effect = lower value 0.97 | locus YNL222W, strain SSU72, stronger effect = lower value 0.976 | locus YNL307C, strain MCK1 (second series), stronger effect = lower value 0.859 | locus YOL078W, strain AVO1, stronger effect = lower value 0.978 | locus YOL136C, strain PFK27, stronger effect = lower value 0.815 | locus YOR119C, strain RIO1, stronger effect = lower value 0.887 | locus YOR231W, strain MKK1, stronger effect = lower value 0.755 | locus YOR329C, strain SCD5, stronger effect = lower value 0.97 | locus YPL031C, strain PHO85, stronger effect = lower value 0.809 | locus YPL153C, strain RAD53, stronger effect = lower value 0.757 | locus YPL204W, strain HRR25, stronger effect = lower value 0.778 | locus YPL209C, strain IPL1, stronger effect = lower value 0.965 | locus YPR025C, strain CCL1, stronger effect = lower value 0.975 | locus YPR106W, strain ISR1, stronger effect = lower value 0.972 | locus YPR111W, strain DBF20, stronger effect = lower value 0.937 | strain NNK1, stronger effect = lower value 0.961 | strain TSCII, stronger effect = lower value 0.967
